15 compounds from PubChem BioAssay AID504710 (Sanford-Burnham Center for Chemical Genomics, 2011) can be followed below.

The test concerns the target Hexokinase HKDC1 (Homo sapiens) (UniProt Q2TB90). The test can be described thus: HKDC1 hexokinase inhibitors, confirmation, biochemical, single concentration (AID 504710). Particulars: recombinant HKDC1, G6PDH/diaphorase/resazurin fluorescence; at 20 µM; hits give high values.

SMILES strings stand for the structures. Unmarked numbers belong to inactive results. Active and inactive are the calls of the source.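 Rule for the calls: active = inhibition reaching about 16% in any single replicate (limit read from the data); inactive = the rest.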

Sequence of Hexokinase HKDC1 (Homo sapiens) (Q2TB90 whole entry, looked up): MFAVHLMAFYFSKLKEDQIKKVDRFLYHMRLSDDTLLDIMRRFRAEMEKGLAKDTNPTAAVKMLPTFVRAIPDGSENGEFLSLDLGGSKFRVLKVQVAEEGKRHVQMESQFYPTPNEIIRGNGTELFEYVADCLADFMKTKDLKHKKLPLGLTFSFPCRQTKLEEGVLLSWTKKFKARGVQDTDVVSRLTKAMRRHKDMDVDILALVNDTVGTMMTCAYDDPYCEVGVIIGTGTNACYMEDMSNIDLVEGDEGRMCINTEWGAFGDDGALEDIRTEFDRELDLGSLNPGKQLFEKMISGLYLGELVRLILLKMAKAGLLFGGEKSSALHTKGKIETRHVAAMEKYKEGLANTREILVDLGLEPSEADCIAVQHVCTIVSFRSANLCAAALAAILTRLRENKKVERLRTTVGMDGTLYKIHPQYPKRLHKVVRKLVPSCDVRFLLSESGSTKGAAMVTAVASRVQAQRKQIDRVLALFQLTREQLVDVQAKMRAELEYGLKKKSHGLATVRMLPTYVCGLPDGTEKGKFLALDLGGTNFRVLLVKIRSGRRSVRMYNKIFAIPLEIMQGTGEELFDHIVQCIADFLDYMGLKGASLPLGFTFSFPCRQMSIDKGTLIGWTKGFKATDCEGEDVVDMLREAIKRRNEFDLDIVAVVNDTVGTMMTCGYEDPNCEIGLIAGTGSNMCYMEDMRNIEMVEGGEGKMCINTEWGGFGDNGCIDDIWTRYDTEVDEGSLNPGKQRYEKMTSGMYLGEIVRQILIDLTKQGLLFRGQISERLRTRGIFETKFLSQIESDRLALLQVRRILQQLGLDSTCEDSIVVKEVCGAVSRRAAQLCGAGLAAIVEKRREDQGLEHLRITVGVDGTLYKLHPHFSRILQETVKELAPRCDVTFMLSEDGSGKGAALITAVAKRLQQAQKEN

By inhibition is commonly meant the change of the read-out against control, counted positive when it falls. Consider `CCN(CC)Cc1cc(O)c(CN(CC)CC)cc1O`, for which the inhibition was 41.2% (active).
As for `COc1ccc(N2C3=C(CC4=C2CCCC4=O)C(=O)CCC3)cc1`, the inhibition is 47.1% (active).
With `Oc1ccc(/C=N/Nc2ncc(Br)cn2)c(O)c1`, the inhibition was 44.6% (active).
Take `Nc1nc(N2CCN(c3ccccn3)CC2)nc2ccccc12`: the inhibition is -44.1%.
In the case of `COC1=CC(=O)C=C(OC)C1=O`, the inhibition is 75.2% (active).
The same measure for `CCCCNC(=O)c1sc(=S)n2c1[nH]c(=O)c1ccc(C(=O)NCCc3ccc(OC)c(OC)c3)cc12`: 49.8% (active); for `COc1ccc(-n2c(C)cc(C(=O)CCl)c2C)cc1`: 34.3% (active); for `CCc1ccc(S(=O)(=O)/N=C2\C=C(Nc3ccc(C(=O)O)cc3)C(=O)c3ccccc32)cc1`: 59.8% (active).
As to `CCn1c2ccccc2c2nc3cc(S(=O)(=O)N4CCOCC4)ccc3nc21`, the inhibition is -47.4%.
Turning to `O=C(CN(C(=O)CCC(=O)Nc1ccccn1)c1ccc2c(c1)OCO2)NCc1ccc(F)cc1`, the inhibition was 31.3% (active).
In the case of `COc1cc(/C=C2\SC(c3ccc(C)cc3)=NC2=O)ccc1O` it was 32.2% (active).
In the case of `O=C(O)c1ccc(S(=O)(=O)/N=C2\C=C(Nc3ccccc3F)C(=O)c3ccccc32)cc1` it was 75.7% (active); in that of `Cc1ccc(C)c(-n2c3nc(=O)[nH]c(=O)c-3cc3cc([N+](=O)[O-])ccc32)c1`, 39.2% (active); in that of `Cc1[nH]n(-c2ccccc2)c(=O)c1/C=N/Nc1nncc(-c2ccccc2)n1`, -60.6%.
The same measure for `O=C1C(=O)c2c(C(=O)c3ccccc3)coc2-c2ccccc21`: 53.2% (active).
